Values joined by “and” are separate entries in the source; they are usually repeats but may differ in a detail not shown here. Identical values can stand only once. Results filed as inconclusive are left out. A call without a number means that no potency is given here. Where a structure was tested more than once in an assay, its records may differ in their call. Active and inactive are the calls of the source. Unless noted, calls follow the shape of the dose curve; as a rule, active = well fitted curve in the direction sought with a large enough effect in the repeat runs; inconclusive = weak or mixed curves; inactive = no such curve, though single readings can be large; an effect the other way counts as inactive or inconclusive.
How the values were obtained:
[1] = qHTS assay to identify small molecule agonists of the peroxisome proliferator-activated receptor delta (PPARd) signaling pathway - cell viability counter screen (AID 743211); also: nearly all actives have a fitted effect of over 55% in size
Summary of the method: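 Counter screen for cytotoxicity run in parallel with the PPARd reporter screen. Beta-lactamase reporter HEK293H cells exposed to compounds 17 h; ATP-based CellTiter-Glo luminescence quantified viability.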

[2] = target: Peroxisome proliferator-activated receptor delta (Homo sapiens) (UniProt Q03181); assay: qHTS assay to identify small molecule agonists of the peroxisome proliferator-activated receptor delta (PPARd) signaling pathway (AID 743212; calls by dose curve)
Summary of the method: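 HEK293H PPARd-bla cells; 5 h preincubation 37 C/5% CO2; compound (DMSO) 37 C; LiveBLAzer B/G FRET substrate 2 h RT; fluorescence intensity.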

[3] = qHTS assay to identify small molecule antagonists of the peroxisome proliferator-activated receptor delta (PPARd) signaling pathway - cell viability counter screen (AID 743213); also: nearly all actives have a fitted effect of over 50% in size; also: potency is read from the fitted curve at half-maximal effect
Summary of the method: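 Cytotoxicity counter screen: CellTiter-Glo luminescence read 30 min after addition, in the same wells as the reporter assay. There, PPARd UAS-bla HEK293H cells (3000/well) were treated 17 h at 37 C with compound and 300 nM L165041.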

[4] = target: Bile acid receptor (Homo sapiens) (UniProt Q96RI1); assay: qHTS assay to identify small molecule antagonists of the farnesoid-X-receptor (FXR) signaling pathway (AID 743217; active = well fitted inhibition curve with a large enough effect in the signal ratio in the repeat runs, not every such curve was filed as active; the % refers to the signal ratio; also: potency is read from the fitted curve at half-maximal effect)
Summary of the method: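 Beta-lactamase reporter under UAS control in HEK 293T cells; compound exposure 16 h at 37 °C in the presence of chenodeoxycholic acid (50 uM final); signal from B/G FRET substrate after 2 h at room temperature.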

[5] = qHTS assay to identify small molecule agonists of the farnesoid-X-receptor (FXR) signaling pathway - cell viability counter screen (AID 743218); also: nearly all actives have a fitted effect of over 45% in size; also: potency is read from the fitted curve at half-maximal effect
Summary of the method: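 In GeneBLAzer FXR-UAS-bla HEK 293T cells, compounds act for 16 h at 37 C. Cell viability is then scored in the reporter wells by CellTiter-Glo, 30 min at RT, luminescence.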

[6] = target: Bile acid receptor (Homo sapiens) (UniProt Q96RI1); assay: qHTS assay to identify small molecule agonists of the farnesoid-X-receptor (FXR) signaling pathway (AID 743220; active = well fitted activation curve with a large enough effect in the signal ratio in the repeat runs, not every such curve was filed as active; the % refers to the signal ratio)
Summary of the method: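 Beta-lactamase reporter under UAS control in GeneBLAzer FXR HEK 293T cells (5000/well) measured with LiveBLAzer FRET substrate after 2 h at room temperature. Compound exposure lasted 16 h at 37C.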

[7] = qHTS assay to identify small molecule antagonists of the farnesoid-X-receptor (FXR) signaling pathway - cell viability counter screen (AID 743221; active = well fitted cell-killing curve with a large enough effect in the repeat runs, not every such curve was filed as active; also: nearly all actives have a fitted effect of over 50% in size)
Summary of the method: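 Multiplexed counter screen: viability of FXR-bla HEK 293T cells under agonist stimulation by chenodeoxycholic acid (50 uM, final) and test compound for 16 h at 37 C, measured by CellTiter-Glo luminescence in the reporter wells.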

[8] = qHTS assay to identify small molecule agonists of the vitamin D receptor (VDR) signaling pathway - cell viability counter screen (AID 743224); also: nearly all actives have a fitted effect of over 50% in size; also: potency is read from the fitted curve at half-maximal effect
Summary of the method: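 VDR-bla cell line, quantitative HTS format; 16 h compound incubation (37C, 5% CO2); ATP-based CellTiter-Glo luminescence measured in the reporter assay wells.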

[9] = qHTS assay to identify small molecule antagonists of the vitamin D receptor (VDR) signaling pathway - cell viability counter screen (AID 743225); also: nearly all actives have a fitted effect of over 50% in size; also: potency is read from the fitted curve at half-maximal effect
Summary of the method: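 HEK293T VDR-bla; cpd + 1a,25-(OH)2D3 3 nM final, 16 h 37C/5% CO2; B/G FRET substrate 2 h RT; then CellTiter-Glo 30 min RT, luminescence.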

[10] = qHTS assay to identify small molecule agonists of the NFkB signaling pathway - cell viability counter screen (AID 1159515; calls by dose curve; also: series mostly up to about 61 µM; nearly all actives have a fitted effect of over 55% in size)
Summary of the method: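 Viability in NFkB-bla ME-180 cells was measured by CellTiter-Glo luminescence, 30 min room temperature, in wells already treated 5 hr with compounds and read for reporter FRET.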

[11] = qHTS assay to identify small molecule agonists of the endoplasmic reticulum stress response signaling pathway (AID 1159516; active = well fitted activation curve with a large enough effect in the signal ratio in the repeat runs, not every such curve was filed as active; the % refers to the signal ratio)
Summary of the method: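 ER stress element reporter (bla) in HeLa. 1,500 cells/well, overnight attachment; 5 hr compound; 2 hr RT substrate; dual-emission fluorescence.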

[12] = qHTS assay to identify small molecule antagonists of the retinoid-related orphan receptor gamma (ROR-gamma) signaling pathway - cell viability counter screen (AID 1159520); also: nearly all actives have a fitted effect of over 50% in size; also: potency is read from the fitted curve at half-maximal effect
Summary of the method: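 Cytotoxicity was read from cellular ATP (CellTiter-Glo luminescence) after 16 hr at 37 C with 1 uM doxycycline induction. The inducer was added 2 hr after compound transfer to Tet-on ROR gamma CHO cells.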

[13] = qHTS assay to identify small molecule agonists of the AP-1 signaling pathway - cell viability counter screen (AID 1159525; calls by dose curve; also: nearly all actives have a fitted effect of over 55% in size)
Summary of the method: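 Luminescent ATP readout (Cell Titer Glo, 30 min RT), normalised to DMSO and tetra n-octyl ammonium bromide controls. Cells were ME-180 AP-1-bla in 0.5% dialyzed FBS Opti-MEM, with a 5 h, 37 °C compound exposure.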

[14] = qHTS assay to identify small molecule agonists of the AP-1 signaling pathway (AID 1159526; calls by dose curve)
[15] = target: Vitamin D3 receptor (Homo sapiens) (UniProt P11473); assay: qHTS assay to identify small molecule agonists of the vitamin D receptor (VDR) signaling pathway (AID 743222; calls by dose curve)
Summary of the method: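 Agonist activity measured in VDR-bla reporter cells. Exposure 16 h, 37C, 5% CO2; detection by B/G FRET substrate, 2 h RT.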

[16] = target: Vitamin D3 receptor (Homo sapiens) (UniProt P11473); assay: qHTS assay to identify small molecule antagonists of the vitamin D receptor (VDR) signaling pathway (AID 743223; active = well fitted inhibition curve with a large enough effect in the signal ratio in the repeat runs, not every such curve was filed as active; the % refers to the signal ratio)
Summary of the method: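 Cells carrying a VDR-driven beta-lactamase reporter (VDR-bla) were co-treated with compound and 3 nM final 1alpha,25-dihydroxyvitamin D3 for 16 h at 37C; reporter activity was measured as FRET substrate fluorescence after 2 h at room temperature.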

[17] = target: Retinoic acid receptor RXR-alpha (Homo sapiens) (UniProt P19793); assay: qHTS assay to identify small molecule agonists of the RXR signaling pathway (AID 1159527; calls by dose curve; also: nearly all actives have a fitted effect of over 35% in size)
Summary of the method: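 Cells plated at 2,000/well, rested 5 hr at 37 C, pin-dosed with DMSO compound solutions, incubated 16 hr, then loaded with B/G FRET substrate for 2 hr at RT before dual-emission fluorescence reading.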

[18] = target: Nuclear receptor ROR-gamma (Homo sapiens) (UniProt P51449); assay: qHTS assay to identify small molecule antagonists of the retinoid-related orphan receptor gamma (ROR-gamma) signaling pathway (AID 1159521; also: nearly all actives have a fitted effect of over 50% in size; also: potency is read from the fitted curve at half-maximal effect)
Summary of the method: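 Cells were plated, rested 4 h at 37 C, exposed to compounds for 2 h, then given 1 uM final doxycycline hyclate to induce RORγ expression. After 16 h, ONE-Glo luminescence from the ROR response element reporter was measured.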

Vitamin D3 receptor (Homo sapiens), sequence (P11473 whole entry, looked up): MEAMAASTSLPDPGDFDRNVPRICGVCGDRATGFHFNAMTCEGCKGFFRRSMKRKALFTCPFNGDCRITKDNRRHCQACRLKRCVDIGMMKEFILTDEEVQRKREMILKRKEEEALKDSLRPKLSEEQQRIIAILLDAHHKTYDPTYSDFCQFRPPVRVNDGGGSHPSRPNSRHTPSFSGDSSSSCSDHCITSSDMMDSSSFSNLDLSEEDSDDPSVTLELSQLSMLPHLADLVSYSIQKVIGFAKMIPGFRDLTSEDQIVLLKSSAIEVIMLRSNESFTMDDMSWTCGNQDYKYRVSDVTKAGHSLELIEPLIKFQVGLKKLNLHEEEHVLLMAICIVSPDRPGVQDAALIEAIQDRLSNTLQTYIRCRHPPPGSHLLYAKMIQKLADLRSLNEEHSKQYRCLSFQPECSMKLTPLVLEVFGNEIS
Peroxisome proliferator-activated receptor delta (Homo sapiens), sequence (Q03181 whole entry, looked up): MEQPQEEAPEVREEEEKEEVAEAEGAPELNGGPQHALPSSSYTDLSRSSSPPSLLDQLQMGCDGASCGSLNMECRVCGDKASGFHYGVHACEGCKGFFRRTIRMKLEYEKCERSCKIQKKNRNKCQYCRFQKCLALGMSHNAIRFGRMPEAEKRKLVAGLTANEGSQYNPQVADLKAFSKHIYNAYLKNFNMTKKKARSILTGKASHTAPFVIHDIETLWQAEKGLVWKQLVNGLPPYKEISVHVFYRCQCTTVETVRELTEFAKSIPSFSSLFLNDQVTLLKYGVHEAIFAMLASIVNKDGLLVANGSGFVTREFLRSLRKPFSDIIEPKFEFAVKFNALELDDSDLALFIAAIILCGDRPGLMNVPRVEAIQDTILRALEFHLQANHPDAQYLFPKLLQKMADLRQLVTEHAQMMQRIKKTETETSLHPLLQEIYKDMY
Bile acid receptor (Homo sapiens), sequence (Q96RI1 whole entry, looked up): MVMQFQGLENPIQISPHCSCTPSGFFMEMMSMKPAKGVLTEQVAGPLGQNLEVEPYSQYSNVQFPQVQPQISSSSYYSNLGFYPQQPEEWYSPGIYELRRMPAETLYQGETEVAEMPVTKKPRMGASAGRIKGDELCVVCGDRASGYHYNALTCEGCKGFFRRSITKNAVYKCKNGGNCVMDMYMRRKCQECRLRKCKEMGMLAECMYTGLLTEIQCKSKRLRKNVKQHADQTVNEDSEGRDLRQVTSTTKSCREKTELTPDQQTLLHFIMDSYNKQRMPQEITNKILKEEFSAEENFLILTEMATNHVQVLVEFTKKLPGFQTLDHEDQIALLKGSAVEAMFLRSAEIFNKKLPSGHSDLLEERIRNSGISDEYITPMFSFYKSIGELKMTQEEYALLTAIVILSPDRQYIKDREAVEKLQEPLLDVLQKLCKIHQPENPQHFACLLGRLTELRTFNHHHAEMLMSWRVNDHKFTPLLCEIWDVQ
Retinoic acid receptor RXR-alpha (Homo sapiens), sequence (P19793 whole entry, looked up): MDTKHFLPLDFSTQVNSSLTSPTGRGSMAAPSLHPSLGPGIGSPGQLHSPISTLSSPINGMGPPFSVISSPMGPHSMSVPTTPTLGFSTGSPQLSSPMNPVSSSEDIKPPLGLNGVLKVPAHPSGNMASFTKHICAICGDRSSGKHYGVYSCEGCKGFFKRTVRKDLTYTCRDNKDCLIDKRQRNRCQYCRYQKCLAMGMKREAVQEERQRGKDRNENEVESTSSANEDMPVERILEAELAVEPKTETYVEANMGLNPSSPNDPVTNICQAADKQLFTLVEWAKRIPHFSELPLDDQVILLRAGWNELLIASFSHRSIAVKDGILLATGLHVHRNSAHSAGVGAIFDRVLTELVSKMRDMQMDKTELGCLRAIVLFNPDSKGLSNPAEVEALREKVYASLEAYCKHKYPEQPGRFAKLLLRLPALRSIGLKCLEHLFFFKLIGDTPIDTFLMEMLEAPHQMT

| Structure (SMILES) | Potency [1] | outcome [2] | Potency [3] | Potency [4] | Potency [5] | outcome [6] | Potency [7] | Potency [8] | Potency [9] | Potency [10] | Potency [11] | Potency [12] | Potency [13] | Potency [14] | outcome [15] | outcome [16] | Potency [17] | Potency [18] |
| --- | --- | --- | --- | --- | --- | --- | --- | --- | --- | --- | --- | --- | --- | --- | --- | --- | --- | --- |
| CC(C)(C)c1cccc(C(C)(C)C)c1O | inactive | inactive | inactive | inactive | inactive | inactive | inactive | inactive | inactive | inactive | inactive | inactive | inactive | inactive |  |  |  |  |
| C=CCNCC=C | inactive |  | inactive | inactive | inactive | inactive | inactive | inactive | inactive | inactive | inactive | inactive | inactive | inactive | inactive | inactive | inactive |  |
| O=C(CCCN1CCC(O)(c2ccc(Cl)cc2)CC1)c1ccc(F)cc1 |  |  | 30.9 µM (active) and 21.1 µM (active) | inactive | 30.9 µM (active) and inactive | inactive |  | inactive | inactive | inactive | inactive | 54.5 µM (active) and inactive | inactive | inactive |  |  |  | inactive |
| C=C1C[C@H]2[C@@H]3C=C(C)C4=CC(=O)CC[C@]4(C)[C@H]3CC[C@]2(C)[C@@]1(OC(C)=O)C(C)=O |  |  | inactive |  | inactive |  | inactive |  | inactive | inactive | inactive | inactive | inactive | inactive |  |  | inactive | inactive |
| CC(C)=CCO | inactive | inactive | inactive |  | inactive |  | inactive | inactive | inactive | inactive | inactive | inactive | inactive | inactive | inactive | inactive | inactive | inactive |
| C=CCCCCCCCCCC | inactive | inactive | inactive |  | inactive |  | inactive | inactive | inactive | inactive | inactive | inactive | inactive | inactive |  |  | inactive | inactive |
| COc1ccc2nc(N)sc2c1 |  |  | inactive |  | inactive |  | inactive |  | inactive | inactive | inactive | inactive | inactive | inactive | inactive | inactive |  | inactive |
| CN(Cc1cnc2nc(N)nc(N)c2n1)c1ccc(C(=O)N[C@@H](CCC(=O)O)C(=O)O)cc1 |  |  |  | 376 nM (active) |  | inactive |  |  | 213 nM (active) | inactive | inactive | inactive | inactive | inactive |  |  |  | inactive |
| CC1(C)NC(=O)N(c2ccc([N+](=O)[O-])c(C(F)(F)F)c2)C1=O | inactive |  | inactive | inactive | inactive | inactive | inactive |  | inactive | inactive | inactive | inactive | inactive | inactive | inactive | inactive | inactive | 17.2 µM (active) and 18.8 µM (active) |
| [O-]/[N+](=N\O)c1ccccc1 | inactive | inactive | inactive |  | inactive |  | inactive | inactive | inactive | inactive | inactive | inactive | inactive | inactive | inactive | inactive | inactive | inactive |
| CC(=O)Oc1c(C)c(C)c2c(c1C)CC[C@@](C)(CCC[C@H](C)CCC[C@H](C)CCCC(C)C)O2 |  | inactive | inactive |  | inactive |  | inactive | 49 µM (active) and inactive | inactive | inactive | inactive | inactive | inactive | inactive | inactive | inactive | inactive | inactive |

Source: PubChem BioAssay (Tox21)
